Screening results (PubChem BioAssay)
Rows were chosen to be rich in hits. Some 3.3% of all compounds tested hit in one or more screens of this group.
TPT1 inh – inhibitors of Candida albicans tRNA 2'-phosphotransferase TPT1; 300,000 compounds, 0.81% hits; inhibition, % at 5 µM; recombinant caTPT1, FP RNA substrate dephosphorylation; AID 1962;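 active = inhibition above the mean of all tested compounds plus 3 SD, set per screening campaign, cut at about 24% in these data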
Rpn11 block – blocks the human proteasome subunit Rpn11 | AID 588493 | 360,000 compounds, 0.59% hits | O00487 | human 26S proteasome, Ub4-pepOG fluorescence polarization; 20S core pre-blocked with epoxomicin | inhibition, % at 20 µM;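 active = inhibition at 20 µM, scaled to each plate's controls, above about 33%, limit read from the data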
CendR NRP1 mod – modulators of CendR peptide binding to human neuropilin-1. O14786. FAM-RPARPAR peptide binding to NRP-1, fluorescence polarization. inhibition, % at 25 µM. 360,000 compounds, 0.85% hits;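 active = inhibition or corrected inhibition above about 18%, plus a signal ratio from 0.5 to 1.5, limit read from the data, passing the limit was not always enough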
PHOSPHO1 inh – PHOSPHO1 (human) inhibition | Q8TCT1 | recombinant PHOSPHO1, absorbance phosphatase assay | inhibition, % at 13.3 µM | 290,000 compounds, 1.1% hits; in the data active = inhibition above about 60%
HNF4A DNA FP – change in binding of human HNF4 alpha to DNA; P41235; HNF4a-FITC DNA binding, fluorescence polarization, 1 h; activity change, % at 10 µM; 360,000 compounds, 0.3% hits; AID 1224865; in the data active = activity change above about 30%, passing the limit was not always enough
Target sequence (P41235 whole entry, looked up): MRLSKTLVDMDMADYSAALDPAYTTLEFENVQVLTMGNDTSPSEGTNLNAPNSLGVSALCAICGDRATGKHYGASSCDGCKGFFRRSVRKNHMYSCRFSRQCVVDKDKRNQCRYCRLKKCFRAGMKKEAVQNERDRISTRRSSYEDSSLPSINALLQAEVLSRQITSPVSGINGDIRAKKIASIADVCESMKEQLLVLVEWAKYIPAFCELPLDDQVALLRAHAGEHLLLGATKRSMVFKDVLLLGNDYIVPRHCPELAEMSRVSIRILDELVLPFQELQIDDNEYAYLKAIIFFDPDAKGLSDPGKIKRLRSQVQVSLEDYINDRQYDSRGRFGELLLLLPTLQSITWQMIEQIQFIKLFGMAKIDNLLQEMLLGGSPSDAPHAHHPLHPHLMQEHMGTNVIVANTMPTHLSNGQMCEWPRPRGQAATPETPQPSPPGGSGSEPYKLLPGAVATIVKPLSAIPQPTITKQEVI
CTSL1 counter – cathepsin L1 inhibition, PFM18AAP counter-screen; inhibition, % at 5.96 µM; 300,000 compounds, 0.49% hits; AID 1906; recombinant F. hepatica cathepsin L1, Z-Leu-Arg-MCA fluorescence;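 active = inhibition above the mean of all tested compounds plus 3 SD, set per screening campaign, cut at about 17% in these data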
Large screens that a line does not name were inactive.

Cc1cc(C(=O)NP(=O)(N2CC(C)OC(C)C2)N2CC(C)OC(C)C2)c(C)n1C1CC1 (centres undefined)	none
O=C(O)Cn1ncn(-c2ccc(OC(F)(F)F)cc2)c1=O	CendR NRP1 mod 26
Cc1ccc(C(=O)NC(=S)N2CC(C)OC(C)C2)cc1[N+](=O)[O-] (centres undefined)	PHOSPHO1 inh 90
CC(C)N1CCc2c(sc(NC(=O)CCS(=O)(=O)c3ccccc3)c2C(N)=O)C1	CendR NRP1 mod 25
COc1cccc(-c2cc(C(=O)NCC3CCCO3)c3cc(C)cc(C)c3n2)c1 (centres undefined)	none
CCOc1ccc(OCC)c(NC(=O)C2CCN(S(=O)(=O)c3cnc[nH]3)CC2)c1	CendR NRP1 mod 21
NC(=O)C1CCN(c2nc(-c3ccccc3C(F)(F)F)cs2)CC1	CendR NRP1 mod 30 (no result: TPT1 inh, PHOSPHO1 inh, CTSL1 counter)
NC(=O)C1CCN(c2nc(-c3ccccc3F)cs2)CC1	CendR NRP1 mod 25 (no result: TPT1 inh, PHOSPHO1 inh, CTSL1 counter)
CN1CCN(C(c2cccc(Cl)c2)c2ccccc2Cl)CC1 (centres undefined)	none
CCOc1ccc(Nc2ccc([N+](=O)[O-])c3nonc23)cc1	none (no result: PHOSPHO1 inh)
Cn1c(CNC(=O)c2ccco2)nnc1SCC(=O)Nc1cccc(Br)c1	PHOSPHO1 inh 93
COc1ccc(CCN=C(N)NS(=O)(=O)c2cccs2)cc1OC	CendR NRP1 mod 20
Cc1ccc(C(=O)NC(=S)NNS(=O)(=O)c2ccccc2)cc1	PHOSPHO1 inh 62
CCN(CC)C(=S)SCc1csc(CC(=O)Nc2ccccc2C)n1	none
Cc1ccc(NC(=O)/C=C/c2ccc(S(=O)(=O)N3CCOCC3)cc2)cc1S(=O)(=O)N(C)C	none (no result: TPT1 inh, PHOSPHO1 inh, CTSL1 counter)
CCOC(=O)N1CCN(C(=O)c2cc(S(=O)(=O)N3CCc4ccccc43)ccc2OC)CC1	none (no result: PHOSPHO1 inh)
CC(=O)Nc1sc2c(c1C#N)CCN(Cc1ccccc1)C2	none
COc1ccc(CC(=O)OCC(=O)N2CCCc3ccccc32)cc1	none (no result: PHOSPHO1 inh)
N/C(=N\OS(=O)(=O)c1ccccc1)c1ccccn1	PHOSPHO1 inh 78.6
Cc1noc(NS(=O)(=O)c2ccc(NC(=O)CSc3nc4ccccc4s3)cc2)c1C	none
Cc1ccc2cc(CCNC(=O)c3ccc4c(c3)OCO4)c(=O)[nH]c2c1C	HNF4A DNA FP 33.9
O=C(NNc1nc(-c2ccc(Br)cc2)cs1)c1ccco1	none
O=C(CN1C(=O)CSC1=O)NCc1ccccc1	CendR NRP1 mod 27
C(=C\c1ccccc1)/CSc1nnc(-c2ccncc2)n1Cc1ccco1	PHOSPHO1 inh 64.1
CC1CC(C)CN(S(=O)(=O)c2cccc(C(=O)OCCN3CCCC3=O)c2)C1 (centres undefined)	CTSL1 counter 18
Cc1c(N2C(=O)/C(=C/c3ccccc3)SC2=S)c(=O)n(-c2ccccc2)n1C	none
Cc1cccn2c(=O)c(C(=O)NC3CCCCC3C)c(O)nc12 (centres undefined)	CendR NRP1 mod 43.5 (no result: PHOSPHO1 inh)
Cc1nc(NCc2ccccc2)sc1C(=O)Nc1ccccc1	PHOSPHO1 inh 68
CCCCCCN=C1CC(C)(C)CC(=O)/C1=C(/O)CCC	none
Cc1csc(NC(C)c2nc3cc(C(F)(F)F)ccc3n2CCCO)n1 (centres undefined)	CendR NRP1 mod 35.4 (no result: PHOSPHO1 inh)
COc1ccc(OC)c(Nc2nc(-c3sc(NC(=O)c4ccccc4)nc3C)cs2)c1	TPT1 inh 36 (no result: Rpn11 block, CendR NRP1 mod, HNF4A DNA FP)
Cc1ccc2nc3c(cc(C(=O)NCc4ccco4)c(=N)n3Cc3ccco3)c(=O)n2c1	CTSL1 counter 19
COc1ccccc1COc1ccc2c(C)c(CC(=O)O)c(=O)oc2c1C	CendR NRP1 mod 36.3
CSCC(C)N1CCC(n2nccc2NC(=O)CCOc2ccccc2)CC1 (centres undefined)	CendR NRP1 mod 21.9
C=CCn1c(SCC(=O)Nc2ncc(Cc3ccc(Br)cc3)s2)nnc1-c1ccncc1	CendR NRP1 mod 23
CCCCOC(=O)CSC1=C(C#N)C(c2ccccc2OCC)C(C#N)C(=O)N1 (centres undefined)	none
CCC1CCC(C(=O)NC(CCSC)C(=O)NCCc2ccc(S(N)(=O)=O)cc2)CC1 (centres undefined)	none
CC[n+]1cc(-c2ccccc2)nc(N2CCOCC2)n1	PHOSPHO1 inh 100
O=C(CN1CCc2ccccc2C1)Nc1ccccc1F	none
O=C1CSC(=S)N1c1cccnc1	PHOSPHO1 inh 98
Cc1ccc2ccccc2c1C(O)c1ncc(-c2ccccc2)[nH]1 (centres undefined)	none (no result: TPT1 inh, PHOSPHO1 inh, CTSL1 counter)
CN(C)CC(C)(C)CNS(=O)(=O)c1cccc(Cl)c1Cl	PHOSPHO1 inh 75
CS(=O)(=O)C1=NSC2=NC(=O)/C(=C\c3ccc(OC(=O)c4ccco4)cc3)C(=N)N21	none (no result: Rpn11 block, CendR NRP1 mod, HNF4A DNA FP)
COc1ccc(C2C(C(=O)Nc3ccc(F)cc3)=C(C)Nc3nc(CCCO)nn32)cc1 (centres undefined)	CendR NRP1 mod 20.3
COc1ccc(C(C)(O)c2nc(-c3cccc(O)c3)cs2)cc1 (centres undefined)	none (no result: TPT1 inh, PHOSPHO1 inh, CTSL1 counter)
C[C@@H]1CN([C@@H](C)CO)C(=O)c2cc(NC(=O)CCN3CCOCC3)ccc2O[C@@H]1CN(C)C(=O)Nc1ccccc1	none (no result: TPT1 inh, PHOSPHO1 inh, CTSL1 counter)
COc1ccc(N2CCN(Cc3nc4scc(-c5ccccc5)c4c(=O)[nH]3)CC2)cc1	none
O=C(NC1CCCN(Cc2ccc(Cl)cc2)C1)c1c(F)ccc(F)c1F (centres undefined)	CTSL1 counter 64
CC(C)CCC(C)NC(=O)CN1C(=O)NC(C)(c2ccc3ccccc3c2)C1=O (centres undefined)	none
COc1ccc(NC(=O)N2CCCCCC2)cc1OC	none
O=C(O)/C=C/C(=O)c1ccc2c(c1)CCc1ccccc1-2	none (no result: PHOSPHO1 inh)
CN1CCN(C(=O)/C(=C/c2ccc(F)cc2)NC(=O)c2ccccc2)CC1	none
Cc1ccc(S(=O)(=O)Oc2ccccc2[N+](=O)[O-])cc1	CendR NRP1 mod 20 (no result: TPT1 inh, PHOSPHO1 inh, CTSL1 counter)
CSCCC(NC(=O)C1CCC(C)CC1)C(=O)NCCN1CCOCC1 (centres undefined)	CTSL1 counter 38.0
CN(CC(=O)NCc1ccc2c(c1)OCO2)S(=O)(=O)c1ccc(Br)s1	none
CCN1CCN(Cc2ccc(NC(=O)c3cc(NC(=O)c4nccnc4N)cc(OC)c3)cc2C(F)(F)F)CC1	none
CC(C)=NOc1cc(NC(=O)CCl)cc([N+](=O)[O-])c1	CTSL1 counter 78.9
COc1ccccc1OCCn1cc(/C=N/NC(=O)c2ccncc2)c2ccccc21	PHOSPHO1 inh 60
CC(C)(C)OC(=O)N1CCC[C@H]1c1nnc(SCc2ccc(Cl)cc2)o1	none
COC(=O)c1nc2n(n1)C(c1ccc(OC)c(OC)c1OC)C1=C(CCCC1=O)N2 (centres undefined)	CendR NRP1 mod 18
Cc1cccc(-n2c(C)cc(C=C3C(=O)c4ccccc4C3=O)c2C)c1	PHOSPHO1 inh 99
Cc1ccc(NC(=S)N/N=C2\CC3CC=CC23)c(C)c1 (centres undefined)	PHOSPHO1 inh 65
